In PubChem BioAssay (NCI):
Compounds without any hit were thinned out: in the full panel of roughly 83,000, 20% have a hit.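 Method: cells in 96-well plates; compound added at one concentration; 48 h incubation; percent growth measured; values under 10 scored active.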 Activity calls are given as the source filed them.

How the values were obtained:
Experiment in all cases: NCI-60 one-dose screen, 48 h (100 = growth as untreated, 0 = no growth, -100 = all killed)
Details in all cases: 10 µM unless noted
DU-145 prostate = system: DU-145 prostate
K-562 leukemia = system: K-562 leukemia
MALME-3M melanoma = system: MALME-3M melanoma
MDA-MB-231 breast = system: MDA-MB-231 breast
RXF 393 renal = system: RXF 393 renal
SF-268 CNS = system: SF-268 CNS
SF-295 CNS = system: SF-295 CNS
SF-539 CNS = system: SF-539 CNS
UACC-257 melanoma = system: UACC-257 melanoma
M14 melanoma = system: M14 melanoma

Measured: growth

COc1ccccc1N1CCCCC1
inactive: DU-145 prostate 110% | K-562 leukemia 93.5% | MALME-3M melanoma 94.6% | MDA-MB-231 breast 99.9% | RXF 393 renal 133% | SF-268 CNS 108% | SF-295 CNS 98.9% | SF-539 CNS 94.3% | UACC-257 melanoma 108% | M14 melanoma 101%

CCOC(=O)c1c(NC(=O)c2cccc(C(F)(F)F)c2)sc2c(CN(C)C)c(O)ccc12
active: K-562 leukemia 2.41% | MALME-3M melanoma -38.5% | UACC-257 melanoma -10.5% | M14 melanoma -57.8%
inactive: DU-145 prostate 72.5% | MDA-MB-231 breast 58.9% | RXF 393 renal 38.4% | SF-268 CNS 84.7% | SF-295 CNS 96.2% | SF-539 CNS 49.3%

COC(=O)c1c(C)nc(C)c2c1C(=O)C(Br)=C(NCc1ccccc1)C2=O
active: MALME-3M melanoma -75.4% | SF-539 CNS 7.13% | UACC-257 melanoma -7.87%
inactive: DU-145 prostate 38% | K-562 leukemia 21% | MDA-MB-231 breast 14.8% | RXF 393 renal 52.4% | SF-268 CNS 33% | SF-295 CNS 30.1% | M14 melanoma 14%

COc1ccc(OC)c(/C=N/Nc2ncnc3c2c(C)nn3C)c1
inactive: DU-145 prostate 108% | K-562 leukemia 93.2% | MALME-3M melanoma 119% | MDA-MB-231 breast 81% | RXF 393 renal 96.9% | SF-268 CNS 87.1% | SF-295 CNS 99.7% | SF-539 CNS 105% | UACC-257 melanoma 112% | M14 melanoma 101%

OB1OCc2cc(/C=C/c3cccc(C(F)(F)F)c3)ccc21
active: DU-145 prostate -6.62% | MALME-3M melanoma 9.86% | MDA-MB-231 breast -33.9% | RXF 393 renal -40.3% | SF-295 CNS 7.3% | SF-539 CNS -58.9% | M14 melanoma -7.54%
inactive: K-562 leukemia 11.4% | SF-268 CNS 10.6% | UACC-257 melanoma 37.1%

N#CSc1c[nH]c2cccc(/C=C/C(=O)/C=C(/C=C/c3cccc4[nH]cc(SC#N)c34)OB(F)F)c12
active: DU-145 prostate -69.4% | K-562 leukemia -14.8% | MALME-3M melanoma -52.8% | MDA-MB-231 breast -42.3% | RXF 393 renal -77.6% | SF-268 CNS 8.33% | SF-295 CNS -4.04% | SF-539 CNS -8.18% | UACC-257 melanoma -50.6% | M14 melanoma -40.9%

CCCCNC(=O)CC1=C(C)/C(=C/c2[nH]c(-c3ccc[nH]3)cc2OC)N=C1C
inactive: DU-145 prostate 34.6% | MALME-3M melanoma 34% | MDA-MB-231 breast 13.5% | RXF 393 renal 59.4% | SF-268 CNS 27% | SF-295 CNS 14.6% | SF-539 CNS 27.8%
active: K-562 leukemia 1.68% | UACC-257 melanoma 5.48% | M14 melanoma -43.1%

N#Cc1c(-c2ccc(Cl)cc2)c(C#N)c2c(C#N)c(N)nn2c1N
inactive: DU-145 prostate 84% | K-562 leukemia 89.3% | MALME-3M melanoma 106% | MDA-MB-231 breast 71.3% | RXF 393 renal 79.7% | SF-268 CNS 83.7% | SF-295 CNS 83.3% | SF-539 CNS 78% | UACC-257 melanoma 89.2% | M14 melanoma 103%

Clc1ccc2c(NC3CCC(N4CCOCC4)CC3)ccnc2c1 (stereo not given)
inactive: DU-145 prostate 90.9% | K-562 leukemia 48.6% | MALME-3M melanoma 89.3% | MDA-MB-231 breast 81.7% | RXF 393 renal 90.3% | SF-268 CNS 108% | SF-295 CNS 47.1% | SF-539 CNS 91.4% | UACC-257 melanoma 56.6% | M14 melanoma 84%

O=C(O)CCN1C(=O)/C(=C/C(Cl)=C/c2ccccc2)SC1=S
active: RXF 393 renal -10.2%
inactive: DU-145 prostate 22.2% | K-562 leukemia 14.5% | MALME-3M melanoma 36.1% | MDA-MB-231 breast 49.9% | SF-268 CNS 26.5% | SF-295 CNS 51.5% | SF-539 CNS 10.2% | UACC-257 melanoma 33.3% | M14 melanoma 10.3%

Cc1ccccc1/C=C/C(=O)c1cccc(OCCCCOc2cccc(C(=O)/C=C/c3ccccc3C)c2)c1
inactive: DU-145 prostate 98% | K-562 leukemia 97.1% | MALME-3M melanoma 96.9% | MDA-MB-231 breast 95% | RXF 393 renal 98.6% | SF-268 CNS 102% | SF-295 CNS 97.7% | SF-539 CNS 105% | UACC-257 melanoma 92.2% | M14 melanoma 97.9%

N#CC1=C(c2ccccc2)Nc2c(c(-c3ccc(Cl)cc3)nn2-c2ccccc2)C12C(=O)Nc1ccc(Cl)cc12 (stereo not given)
inactive: DU-145 prostate 86.1% | K-562 leukemia 65.9% | MALME-3M melanoma 86.4% | MDA-MB-231 breast 58.8% | RXF 393 renal 49.8% | SF-268 CNS 55.3% | SF-295 CNS 56.5% | SF-539 CNS 85.2% | UACC-257 melanoma 73% | M14 melanoma 72.7%

Cc1[nH]c(=O)[nH]c(=O)c1Br
inactive: DU-145 prostate 125% | K-562 leukemia 98.3% | MALME-3M melanoma 119% | MDA-MB-231 breast 99.3% | RXF 393 renal 115% | SF-268 CNS 95.2% | SF-295 CNS 98.4% | SF-539 CNS 114% | UACC-257 melanoma 88.1% | M14 melanoma 107%

Cn1cc(C(=O)c2nc(-c3c[nH]c4ccccc34)no2)c2cc(F)ccc21
inactive: DU-145 prostate 72.5% | K-562 leukemia 16.7% | MALME-3M melanoma 37.3% | MDA-MB-231 breast 57.1% | RXF 393 renal 89.9% | SF-268 CNS 54.9% | SF-295 CNS 20.7% | SF-539 CNS 30% | UACC-257 melanoma 51.2% | M14 melanoma 33%

CS(=O)(=O)Nc1cncc(-c2ccc3ncnc(Nc4cncc(Cl)c4)c3c2)c1
inactive: DU-145 prostate 88.4% | K-562 leukemia 100% | MALME-3M melanoma 65.1% | MDA-MB-231 breast 77.1% | RXF 393 renal 87.3% | SF-268 CNS 68.1% | SF-295 CNS 97.1% | SF-539 CNS 74.6% | UACC-257 melanoma 67.9% | M14 melanoma 93.1%

CCOc1ccc(NC(=O)CSc2oc(-c3ccccc3)nc2S(=O)(=O)c2ccc(C)cc2)cc1
inactive: DU-145 prostate 67.3% | K-562 leukemia 53% | MALME-3M melanoma 81% | MDA-MB-231 breast 32.2% | RXF 393 renal 62.1% | SF-268 CNS 54.1% | SF-295 CNS 48.1% | SF-539 CNS 17.8% | UACC-257 melanoma 72% | M14 melanoma 71%

C=CCSc1nnc(NC(=O)CCl)s1
inactive: DU-145 prostate 87.4% | K-562 leukemia 87.7% | MALME-3M melanoma 73.8% | MDA-MB-231 breast 89.6% | RXF 393 renal 97.5% | SF-268 CNS 91.9% | SF-295 CNS 101% | SF-539 CNS 101% | UACC-257 melanoma 79.1% | M14 melanoma 83.2%

Cc1ccc2c(Cn3cc(CSc4nc5ccccc5o4)nn3)cc(=O)oc2c1
inactive: DU-145 prostate 111% | K-562 leukemia 98.4% | MALME-3M melanoma 104% | MDA-MB-231 breast 106% | RXF 393 renal 98.6% | SF-268 CNS 103% | SF-295 CNS 110% | SF-539 CNS 101% | UACC-257 melanoma 104% | M14 melanoma 114%

CCN(CC)CCn1c2ccc(OC)cc2c2sc3cc(OC)ccc3c(=O)c21
active: K-562 leukemia 4.61% | MALME-3M melanoma -27% | M14 melanoma -77.9%
inactive: DU-145 prostate 44.9% | MDA-MB-231 breast 40.5% | RXF 393 renal 12.7% | SF-268 CNS 38.5% | SF-295 CNS 18.9% | SF-539 CNS 22.7% | UACC-257 melanoma 41.3%

CCOC(=O)c1ccc2c(c1)nc(-c1ccccc1)n2C1CCCCC1
inactive: DU-145 prostate 105% | K-562 leukemia 73.1% | MALME-3M melanoma 112% | MDA-MB-231 breast 102% | RXF 393 renal 112% | SF-268 CNS 108% | SF-295 CNS 94.4% | SF-539 CNS 104% | UACC-257 melanoma 78.2% | M14 melanoma 88.3%

CC(C)(C)CC(C)(C)NC(=O)Nc1ncccc1OCc1ccccc1
inactive: DU-145 prostate 97.1% | K-562 leukemia 89.3% | MALME-3M melanoma 91.8% | MDA-MB-231 breast 96.9% | RXF 393 renal 116% | SF-268 CNS 93.1% | SF-295 CNS 88.3% | SF-539 CNS 102% | UACC-257 melanoma 85.8% | M14 melanoma 103%

Cc1cc(N2CCCCC2)cc(C)c1-c1csc(NC(=O)c2ccncc2)n1
inactive: DU-145 prostate 77% | K-562 leukemia 22.1% | MALME-3M melanoma 59.7% | MDA-MB-231 breast 54.5% | RXF 393 renal 77.6% | SF-268 CNS 60% | SF-295 CNS 22.5% | SF-539 CNS 81.1% | UACC-257 melanoma 33.2% | M14 melanoma 57.8%

CC(C)c1ccc(-n2c(=S)[nH]c3sc4cc(O)ccc4c3c2=O)cc1
inactive: DU-145 prostate 104% | K-562 leukemia 107% | MALME-3M melanoma 87.1% | MDA-MB-231 breast 95.4% | RXF 393 renal 91.2% | SF-268 CNS 99.4% | SF-295 CNS 103% | SF-539 CNS 93.6% | UACC-257 melanoma 111% | M14 melanoma 94.6%

CCSc1nc2scc(C)c2c(=O)[nH]1
inactive: DU-145 prostate 105% | K-562 leukemia 99.9% | MALME-3M melanoma 106% | MDA-MB-231 breast 104% | RXF 393 renal 112% | SF-268 CNS 100% | SF-295 CNS 99.2% | SF-539 CNS 99.2% | UACC-257 melanoma 105% | M14 melanoma 107%

COc1ccc(Nc2ncc(Br)c(NCCCNC(=O)c3cccs3)n2)cc1
inactive: DU-145 prostate 35.6% | K-562 leukemia 28% | MALME-3M melanoma 55.4% | MDA-MB-231 breast 31.2% | SF-268 CNS 13.2% | SF-295 CNS 52.4% | SF-539 CNS 14.8% | UACC-257 melanoma 105% | M14 melanoma 50.2%
active: RXF 393 renal -26.7%

O=C(O)c1cn(C2CC2)c2cc(N3CCN(Cc4ccc5ccccc5c4O)CC3)c(F)cc2c1=O
inactive: DU-145 prostate 11.2% | K-562 leukemia 62% | MALME-3M melanoma 13.9% | MDA-MB-231 breast 48.4% | SF-268 CNS 57.1% | SF-295 CNS 44.2% | UACC-257 melanoma 38.5% | M14 melanoma 48%
active: RXF 393 renal -23.2% | SF-539 CNS -4.68%
